Assay results taken from PubChem BioAssay (EPA / NIEHS).
Calls of active or inactive are those of the source. How the source made its calls: active means hit-call score of the fitted dose curve at least 0.9, where 1 is the maximum; inactive means score below 0.9.

Assay: ATG_CRE_CIS: Attagene CIS-FACTORIAL HepG2 Assay for human cAMP Responsive Element (CRE) binding protein 3 (AID 2282926)
Details: HepG2 CRE cis-reporter, Attagene multiplexed mRNA; actives raise or lower the signal
Method in brief: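 We dosed HepG2 cells bearing multiple cis-promoter reporter units for 24 h and measured reporter mRNA by RT-PCR with capillary electrophoresis detection. Bidirectional concentration-response fitting used DMSO as negative control.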

| SMILES | outcome | AC50 |
| --- | --- | --- |
| CC1(C)S[C@@H]2[C@H](NC(=O)[C@H](N)c3ccccc3)C(=O)N2[C@H]1C(=O)O | inactive |  |
| CCC(C)(CCC(C)C)C(=O)O (centres undefined) | inactive |  |
| Cc1cc(C)c(S(=O)(=O)O)cc1N=Nc1cc(S(=O)(=O)O)c2ccccc2c1O | inactive |  |
| CCCc1c(OCCCCc2nn[nH]n2)ccc(C(C)=O)c1O | inactive |  |
| Clc1ccccn1 | inactive |  |
| c1cc(N(CC2CO2)CC2CO2)ccc1Cc1ccc(N(CC2CO2)CC2CO2)cc1 (centres undefined) | inactive |  |
| CCCCCCOC(=O)CCCCCCCC(=O)OCCCCCC | inactive |  |
| CC1=NN(c2cc(Cl)c(S(=O)(=O)O)cc2Cl)C(=O)C1N=Nc1ccc(S(=O)(=O)O)cc1 (centres undefined) | inactive |  |
| O=C(O)Cc1c[nH]c2ccccc12 | inactive |  |
| CCCCCCCCCCC1CO1 (centres undefined) | inactive |  |
| NCc1ccccc1 | inactive |  |
| O=[N+]([O-])c1ccc2nc[nH]c2c1 | inactive |  |
| CCCCn1cc[n+](C)c1 | inactive |  |
| CC(C)CC(=O)O | inactive |  |
| C[Si](C)(C)O[Si](C)(C)O[Si](C)(C)C | inactive |  |
| Cc1cc(O)cc(C)c1Cl |  | 79 µM (active) |
| CC(C)n1c(/C=C/[C@@H](O)C[C@@H](O)CC(=O)O)c(-c2ccc(F)cc2)c2ccccc21 | inactive |  |
| CC1=C(CC=O)C(C)(C)CCC1 | inactive |  |
| CC(O)(P(=O)(O)O)P(=O)(O)O | inactive |  |
| Cc1cccnc1 | inactive |  |

| SMILES | outcome | AC50 |
| --- | --- | --- |
| Cc1ccccc1S(N)(=O)=O | inactive |  |
| C=C(C)C(=O)OCC1CCCO1 (centres undefined) | inactive |  |
| OCCOCCOCCOCCOCCO | inactive |  |
| C1=CCC=C1 | inactive |  |
| CC(C)CC(=O)CC(C)CC(C)C (centres undefined) | inactive |  |
| CCCOCCC | inactive |  |
| CN(C)CCC(c1ccc(Cl)cc1)c1ccccn1 (centres undefined) | inactive |  |
| CN(C)CCCN1c2ccccc2CCc2ccc(Cl)cc21 | inactive |  |
| CC/C=C\CC1=C(C)CCC1=O | inactive |  |
| C[C@H]1C[C@H]2[C@@H]3CCC4=CC(=O)C=C[C@]4(C)[C@@]3(F)[C@@H](O)C[C@]2(C)[C@@]1(O)C(=O)CO | inactive |  |
| COC(OC)C(C)c1ccccc1 (centres undefined) | inactive |  |
| F[B-](F)(F)F | inactive |  |
| COCCCN | inactive |  |
| CC1=CCCC(C)(C)C12CCC(C)O2 (centres undefined) | inactive |  |
| CC(=O)c1nccs1 | inactive |  |
| COc1ccccc1OCC(O)CO (centres undefined) | inactive |  |
| OCCN(CCO)c1cccc(Cl)c1 | inactive |  |
| O=C(O)c1nc(Cl)c(Cl)c(Cl)c1Cl | inactive |  |
| CC=CC(=O)O | inactive |  |
